Assay outcomes: PubChem, The Scripps Research Institute Molecular Screening Center
MITF inh: inhibitors of human MITF | O75030 | AlphaScreen MITF homodimerization, bead proximity signal | inhibition, % at 2.6 µM | 650,000 compounds, 0.91% hits | AID 1259374; in the data active = inhibition above about 50%
TEAD-YAP block: TEAD-YAP interaction inhibition; HEK-TIYL cells, TEAD-Gal4/YAP UAS-luciferase luminescence; inhibition, % at 9.12 µM; 640,000 compounds, 1.4% hits; AID 1259422; in the data active = inhibition above about 32%
GPR151 ag: activates the human receptor GPR151 | Q8TDV0 | AID 1508602 | activation, % at 11.2 µM | PathHunter beta-arrestin GPR151 cells, luminescence | 650,000 compounds, 1% hits; in the data active = activation above about 4.9%
Target sequence (Q8TDV0 whole entry, looked up): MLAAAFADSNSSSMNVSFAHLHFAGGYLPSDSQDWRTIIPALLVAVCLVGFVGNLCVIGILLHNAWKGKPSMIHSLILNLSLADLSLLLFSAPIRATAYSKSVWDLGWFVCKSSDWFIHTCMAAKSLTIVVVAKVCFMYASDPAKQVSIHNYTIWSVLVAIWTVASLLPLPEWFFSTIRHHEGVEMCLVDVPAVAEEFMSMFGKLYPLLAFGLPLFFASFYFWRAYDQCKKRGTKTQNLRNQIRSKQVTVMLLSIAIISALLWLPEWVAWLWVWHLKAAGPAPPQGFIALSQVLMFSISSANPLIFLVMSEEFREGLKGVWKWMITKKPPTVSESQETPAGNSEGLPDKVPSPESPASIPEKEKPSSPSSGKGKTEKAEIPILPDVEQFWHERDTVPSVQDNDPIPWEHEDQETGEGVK
FBW7 act: activators of human E3 ligase FBW7. Q969H0. AlphaScreen FBW7–phospho-cyclin E peptide binding, activator screen. normalized activity (activation), % at 26.1 µM. 650,000 compounds, 0.13% hits; in the data active = normalized activity above about 1.9%;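 note: purified mutant Fbw7 with reduced substrate affinity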
Of the large screens only hits and unclear results are named; the others gave an inactive call; ! = repeats disagree. Only some compounds are listed: those with a hit (about 3.5% of all), similar ones and a draw of the others.

O=C(Cn1nnc(-c2ccccc2NC(=O)c2ccc(F)cc2)n1)NCc1cccs1	FBW7 act 2.5
COc1cccc(C(=O)Nc2ccc3nc(N4CCN(c5ncccn5)CC4)cc(C)c3c2)c1OC	TEAD-YAP block 42.9
CC(=O)N1CCc2c(sc(NC(=O)/C=C/c3ccc([N+](=O)[O-])cc3)c2C#N)C1	none
C/C(=N/NC(=S)NNC(=S)Nc1ccccc1F)c1ccco1	none
CC(=O)Nc1ccc(CN2Cc3ccccc3OC(c3ccccc3)C2)s1 (configuration not stated)	none
Cc1cnc(CNc2cc(-c3cncc(-c4ccccc4)c3)nc(C)n2)cn1	TEAD-YAP block 45.5
COCCOC(=O)C1=C(C)NC2=C(C(=O)CC(c3cccs3)C2)C1c1ccccc1F (configuration not stated)	none
O=C(/C=C/Nc1ccc(Br)cc1F)c1ccco1	TEAD-YAP block 42.8
CCCOCCOC(=O)c1[nH]c2c(c1C)C(=O)CC(c1cc(OC)ccc1OC)C2 (configuration not stated)	TEAD-YAP block 47
CCOC(=O)c1ccc(N2N=C(C(F)(F)F)/C(=C/C=C/c3ccco3)C2=O)cc1	MITF inh 64
CCCCC[C@H](O)/C=C/[C@H]1C(=O)C[C@H](O)[C@@H]1CCCCCCCO	none (no result: TEAD-YAP block, FBW7 act)
Cc1nn(C)c(C)c1-c1cc(NCc2ccccc2)nc(N)n1	none
CCCCC(=O)Nc1cc(OC)c(OC)cc1C(=O)O	FBW7 act 2.2
CCOc1ccc(S(=O)(=O)Nc2cc(F)ccc2F)c2cccnc12	none
COC(=O)N/N=C/c1c(C)n(CCOc2ccccc2OC)c2ccccc12	none
CSc1nnc(NC(=O)c2ccc(C)cc2)s1	TEAD-YAP block 76
CCOC(=O)C(C)(C)N(Cc1ccccc1Cl)S(=O)(=O)c1ccc([N+](=O)[O-])cc1	none
CC(C)Oc1ccc(C(=O)Nc2nnc(-c3ccccn3)o2)cc1	TEAD-YAP block 35.9
Cc1ccc(C(=O)Nc2nc(Cl)c(C#N)s2)cc1	TEAD-YAP block 71
O=C(/C=C/c1ccc(O)c(O)c1)OC(Cc1ccc(O)c(O)c1)C(=O)O (configuration not stated)	MITF inh 88.5
Cc1ccc(NC(=O)CN(C)S(=O)(=O)c2ccc(F)cc2F)cc1	none
Nc1nnc(SCC(=O)N(c2ccccc2)c2ccccc2)s1	none
CCOc1c(O)ccc(-c2nn[nH]n2)c1[N+](=O)[O-]	none
COc1cc(Nc2cc(C)nc(NCc3ccc4c(c3)OCO4)n2)cc(OC)c1OC	TEAD-YAP block 43
CC(C)c1ncn(-c2ccc(Nc3nccc(-c4cccc(N5CCOCC5)c4)n3)cc2)n1	none
Cn1c(=O)c2ccccc2n2c(SCC(=O)Nc3ccccc3Cl)nnc12	none
CCOc1ccccc1N1CC(C(=O)Nc2nnc(SCC)s2)CC1=O (configuration not stated)	none
CCOC(=O)c1nn(-c2ccc(C)c(C)c2)cc1O	none
CN(C)c1cccc(Nc2ccnc3c(-c4cccc(O)c4)cnn23)c1	TEAD-YAP block 65
CCOCC(O)CNCc1c(C(=O)N(C)CCc2ccccc2)nc2sccn12 (configuration not stated)	none
O=C(Nc1ccc(S(=O)(=O)N2CCCC2)cc1)C(=O)NC1CCCc2ccccc21 (configuration not stated)	none
COCCNC(=O)/C(C#N)=C/c1c(Oc2ccccc2OC)nc2c(C)cccn2c1=O	TEAD-YAP block 34
CC(C)(C)c1ccc(Oc2c(C(F)(F)F)oc3cc(O)ccc3c2=O)cc1	TEAD-YAP block 87.5
CC(C)(C)C(=O)N1CCN(c2ccc([N+](=O)[O-])c(N3CCOCC3)c2)CC1	none
O=C1CC(c2ccc(Cl)cc2)CC2=C1C(c1ccc3c(c1)OCO3)Nc1ccccc1N2 (configuration not stated)	none
CC(C)(C)c1ccc(C(=O)Nc2nnc(SCC(=O)O)s2)cc1	TEAD-YAP block 71
CC(=O)c1cccc(Nc2nc(-c3ccc(C)cc3)nc3ccccc23)c1	none
CCc1c(C)sc2nc(/C(=C\c3cccc(O)c3)C(=O)N3CCOCC3)[nH]c(=O)c12	none
Fc1cc(-c2nc(Nc3ccc(-n4cnc(-c5ccccn5)n4)cc3)ncc2F)cc(N2CCOCC2)c1	TEAD-YAP block 58
c1csc(-c2nc3cnccn3c2NCc2ccc3c(c2)OCO3)c1	none
O=C(NCc1ccccc1)c1ccc(CS(=O)c2ccc(Br)cc2)o1 (configuration not stated)	none
CC(=N/NC(=O)c1ccc(C)cc1)/C(C)=N/O	TEAD-YAP block 71
O=C(O)/C=C\C(=O)Nc1ccc(Cl)c(Cl)c1	none
CCCCN(C)c1nnc(NC(=O)Nc2cc(OC)c(OC)c(OC)c2)s1	TEAD-YAP block 56
CCOc1ccccc1-c1cc(C(=O)N/N=C(/C)c2cccc(O)c2)[nH]n1	TEAD-YAP block 51.6
CC(=O)Oc1ccc(/C=c2/sc3nc(=O)c(Cc4ccc(F)cc4)nn3c2=O)cc1	none
COc1ccccc1-n1c(SC)nc(O)cc1=O	FBW7 act 3.9
Cn1c2c(c(=O)n(C)c1=O)C(C(F)(F)F)(C(F)(F)F)N=C(c1ccc(Cl)cc1)N2	TEAD-YAP block 94
